Inconclusive results are not listed. Values without a mark were called inactive. Calls of active or inactive are those of the source. Calls come from the whole dose curve; as a rule, active = well fitted inhibition curve with a large enough effect; inconclusive = small, poorly fitted or top-dose-only effect; inactive = no such curve, though single readings can be large or run the other way.
The molecules below were run against Cytochrome P450 2C19 (Homo sapiens) (UniProt P33261) (assay: qHTS for inhibitors of CYP2C19 against the NCATS DSHEA and TCM libraries (AID 1919974)). Conditions: CYP2C19 enzyme inhibition, luminescence qHTS; series mostly up to 34.1 µM; activity change, negative = inhibition: at the top concentration.
Cytochrome P450 2C19 (Homo sapiens), sequence (P33261 whole entry, looked up): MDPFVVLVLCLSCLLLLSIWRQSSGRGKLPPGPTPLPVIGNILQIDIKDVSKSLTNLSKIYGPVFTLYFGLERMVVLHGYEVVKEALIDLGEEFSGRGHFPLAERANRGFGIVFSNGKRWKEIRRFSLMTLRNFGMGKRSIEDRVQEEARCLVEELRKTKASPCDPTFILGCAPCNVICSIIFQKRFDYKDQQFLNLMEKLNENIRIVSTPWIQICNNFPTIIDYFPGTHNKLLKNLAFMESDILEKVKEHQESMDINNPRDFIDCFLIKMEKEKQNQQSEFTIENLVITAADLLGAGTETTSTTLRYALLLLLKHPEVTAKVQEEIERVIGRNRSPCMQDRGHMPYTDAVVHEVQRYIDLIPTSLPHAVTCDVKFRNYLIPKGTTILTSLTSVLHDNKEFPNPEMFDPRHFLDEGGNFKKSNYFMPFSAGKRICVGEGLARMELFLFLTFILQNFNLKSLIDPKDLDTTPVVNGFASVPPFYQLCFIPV
Excerpt: Assay Development and Screening Technology Laboratory (ADST)
National Center for Advancing Translational Sciences (NCATS), Rockville, MD
National Institute of Health (NIH), Bethesda, Maryland
Dietary Supplements and Natural Products have minor oversight of their safety and efficacy. We assembled a collection of Dietary Supplements and Natural Products (DSNP) as well as Traditional Chinese Medicinal (TCM) Plant extracts, which were screened against an in vitro panel of assays, including a liver cytochrome p450 enzyme panel, CAR/PXR signaling pathways, and P-gp transporter assays, to assess their activity. This pipeline facilitated the interrogation of Natural Product-Drug Interaction (NaPDI) through prominent metabolizing pathways. In addition, we compared the activity profiles of the DSNP/TCM substances with those of an approved drug collection. Many of the approved drugs have well-annotated mechanisms of action (MOA) while the MOAs for most of the DSNP and TCM samples remain unknown. Based on the premise that compounds with similar activity profiles tend to share similar targets or MOA, we clustered the library activity profiles to identify overlap with the NCATS Pharmaceutical Collection to predict the MOAs of the DSNP/TCM substances. Overall, we highlight four significant bioactivity profiles (measured by p-values) as examples of this prediction. To assess broad cytotoxicity, we employed screening against a HepG2 cell line. In addition, transporter-mediated drug interactions are utilized in the characterization of DDIs using a P-glycoprotein (P-gp) assays. To profile potential P-gp activity, a differential cell viability was measured against two cell lines: a parental KB-3-1 human cervical adenocarcinoma cell line and the drug-resistant subline KB-8-5-11 that overexpresses P-gp.
To this end, we profiled both collections for potential CAR and/or PXR activity, employing a previously published 1536-well qHTS assay.
[1] Lee TD, et al. A High-Throughput Screen of a Library of Therapeutics Identifies Cytotoxic Substrates of P-glycoprotein. Mol Pharmacol. Nov 2019;96(5):629-640. doi:10.1124/mol.119.115964
PROTOCOL TABLE (as described by Inglese J, Shamu CE and Guy RK. 2007)
SEQUENCE No. (e.g., 1, 2, 3, etc.); […] (e.g., Cells, Incubation, Reagent, etc.); VALUE; DESCRIPTION.
1; Reagent; 2 uL; cytochrome P450 enzyme and luciferin substrate or buffer only, white solid-bottom Greiner plate.
2; Compounds and control; 16 nL; Kalypsis pintool (Wako USA) equipped with a 1536-well pin head to transfer to the assay plates.
3; Incubation; 15 min; room temperature.
4; Reagent; 2 uL; nicotinamide adenine dinucleotide phosphate (NADPH).
5; Incubation; 30 - 45 min; room temperature in the dark.
6; Reagent; 4 uL; P450-Glo assay detection reagent.
7; Centrifuge; 1000 RPM; 15 seconds.
8; Incubation; 30 min; room temperature.
9; Read; Luminescence; ViewLux plate reader.
NOTES (numbers refer to Sequence numbers above)
1. A 2 uL mixture of corresponding enzymes and luciferin substrate (final concentrations CYP enzyme-specific and pro-luciferin substrate-specific) or minus-enzyme (assay buffer conditions supplied by the manufacturer for respective enzyme isoform; typically, 100 mM KPO4) and luciferin substrate were dispensed using a BioRAPTR FRD (Beckman Coulter, Brea, CA) into columns of a 1536-well white solid-bottom medium binding plate (Greiner Bio-One, Monroe, NC). Five isoforms of cytochrome P450 were used (CYP1A2, CYP2C9, CYP2C19, CYP2D6, and CYP3A4).
2. Substances (final concentrations of most substances ranged from 19.5 nM to 39.8 uM) and controls (CYP-specific) were transferred (16 nL) via pintool (Wako Automation, Richmond, VA). Intraplate controls furafylline (CYP1A2), sulfaphenazole (CYP2C9), ketoconazole (CYP2C19), quinidine (CYP2D6), and ketoconazole (CYP3A4) were used correspondingly.
3. Assay plates were incubated at room temperature for 15 min.
4-5. […]
% is set by controls: 0 for no effect and ±100 for the full control effect; potency is the fitted concentration of half-maximal effect.

Row | SMILES | activity change, negative = inhibition | Potency
1 | CC1(C)CC[C@]2(C(=O)O)CC[C@]3(C)C(=CCC4[C@@]5(C)CC[C@@H](O)C(C)(C)C5CC[C@]43C)C2C1 (stereo not given in full) | 0.418% | 
2 | COc1ccc(-c2coc3cc(O[C@@H]4O[C@H](CO)[C@@H](O)[C@H](O)[C@H]4O)ccc3c2=O)cc1 | -0.346% | 
3 | C=C1CC[C@H]2C[C@@H]1C2(C)C | 15.7% [at 58.3 µM] | 
4 | C=C1C[C@@]23CC[C@H]4[C@@](C)(CCC[C@@]4(C)C(=O)O[C@@H]4O[C@H](CO)[C@@H](O)[C@H](O)[C@H]4O)[C@@H]2CC[C@]1(O[C@@H]1O[C@H](CO)[C@@H](O)[C@H](O[C@@H]2O[C@H](CO)[C@@H](O)[C@H](O)[C@H]2O)[C@H]1O[C@@H]1O[C@@H](C)[C@H](O)[C@@H](O)[C@H]1O)C3 | 4.05% | 
5 | CC(C)=CCC[C@](C)(O[C@@H]1O[C@H](CO)[C@@H](O)[C@H](O)[C@H]1O)[C@H]1CC[C@]2(C)[C@@H]1[C@H](O)C[C@@H]1[C@@]3(C)CC[C@H](O[C@@H]4O[C@H](CO)[C@@H](O)[C@H](O)[C@H]4O[C@@H]4O[C@H](CO)[C@@H](O)[C@H](O)[C@H]4O)C(C)(C)[C@@H]3CC[C@]12C | -32.1% | 
6 | O=C(/C=C/c1ccc(O)c2c1[C@H](C(=O)O)[C@@H](c1ccc(O)c(O)c1)O2)O[C@H](Cc1ccc(O)c(O)c1)C(=O)O | -14.8% | 
7 | OCCc1ccc(O)cc1 | 14.4% [at 58.3 µM] | 
8 | CCCCCC/C=C\CCCCCCCC(=O)O | -27.4% | 
9 | O=c1cc(-c2ccc(O)c(O)c2)oc2cc(O[C@@H]3O[C@@H](CO)[C@@H](O)[C@@H](O)[C@H]3O)cc(O)c12 |  | 3.55 µM (active)
10 | CCCCCCCCCCCCCCCCCCCCCC(=O)O | -15.7% | 
11 | C=C1C[C@@]23CC[C@H]4[C@@](C)(CCC[C@@]4(C)C(=O)O[C@@H]4O[C@H](CO)[C@@H](O)[C@H](O)[C@H]4O[C@@H]4O[C@H](CO)[C@@H](O)[C@H](O)[C@H]4O)[C@@H]2CC[C@]1(O[C@@H]1O[C@H](CO)[C@@H](O)[C@H](O)[C@H]1O[C@@H]1O[C@H](CO)[C@@H](O)[C@H](O)[C@H]1O)C3 | 12.7% | 
12 | CCCCCCC/C=C/C(=O)CCc1ccc(O)c(OC)c1 |  | 6.31 µM (active)
13 | Oc1cc(O)c2c(c1)O[C@@H](c1cc(O)c(O)c(O)c1)[C@H](O)C2 |  | 3.55 µM (active)
14 | CCCCCCCCCCCCCC(=O)O | -23.8% | 
15 | O[C@@H]1[C@@H](O)[C@H](OC/C=C/c2ccccc2)O[C@H](CO[C@@H]2OC[C@H](O)[C@H](O)[C@H]2O)[C@H]1O | 23.4% | 
16 | CC1=CC[C@H](C(C)C)C=C1 |  | 39.8 µM (active)
17 | CC/C=C\C/C=C\C/C=C\C/C=C\CCCCC(=O)O | 43.3% [at 4.27 µM] | 
18 | O=C(/C=C/c1ccc(O)c(O)c1)O[C@@H]1CC(C(=O)O)=C[C@@H](O)[C@H]1O | -21.9% | 
19 | C=C1CC[C@H](O)C/C1=C\C=C1/CCC[C@]2(C)[C@@H]([C@H](C)CC[C@H](C)C(C)C)CC[C@@H]12 |  | 22.4 µM (active)
20 | CCCCC/C=C/C/C=C/CCCCCCCC(=O)O |  | 22.4 µM (active)

From PubChem BioAssay (NCATS)
